Consider 116 compounds from PubChem BioAssay AID624300 (Southern Research Specialized Biocontainment Screening …, 2012).

Among all 2,400 compounds or so, about 360 (15%) were called active.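 Rule for the calls: active = viability falls under 70% at one or more tested concentrations, taken as toxicity; inactive = viability stays over 70% at every dose.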 These entries were drawn from the full list. Entries with a potency or affinity are not part of this list.

This experiment is described as follows: viability loss in HeLa cells – cytotoxicity control for MgcRacGAP inhibitor project, dose response (AID 624300). The settings on record: CellTiter-Glo luminescence, 24 h; series mostly up to 100 µM.
Take `N#CC1=C(S)N(c2ccccc2)C(c2ccc(-c3cccc(Cl)c3)o2)NC1=O` (stereo unspecified): the compound was classed as inactive.

For the compound `COc1ccccc1N1CCN(CCCOc2ccc(F)cc2)CC1`, the compound was called inactive.

For the compound `Cc1cccc(-c2n[nH]c(=S)n2/N=C/c2ccco2)c1`, the compound was classed as inactive.

For `COc1ccc(CNc2ccc(N3CCN(C(C)=O)CC3)cc2)cc1OC`, the compound was called inactive.

On to `CCOc1cc(CNc2ccc3c(c2)OCCO3)cc(Br)c1OCC(N)=O`, for which the call was inactive.

On to `COc1cc(CNc2ccc(N3CCOCC3)cc2)cc(Br)c1OC`, for which the result was inactive.

Turning to `CCOc1cc(CNc2ccc(N3CCOCC3)cc2)cc(Br)c1OCC`, the call was inactive.

Consider `O=C(Cn1cnc([N+](=O)[O-])n1)N/N=C/c1ccc(O)cc1O`, for which the outcome was inactive.

Consider `O=S(=O)(c1ccccc1)N1N=C(c2ccc(O)cc2)CC1c1ccco1` (stereo unspecified), for which the compound was called inactive.

Turning to `CN(C)c1ccc(NC(=O)c2ccc3nsnc3c2)cc1`, the call was inactive.

Regarding `O=C(c1ccccc1)N1CCN(C2CCCCC2)CC1`, the compound was classed as inactive.

As to `COc1ccc(/C=N/n2c(-c3n[nH]c4c3CCC4)n[nH]c2=S)c(OC)c1OC`, the call was inactive.

For `Nc1n[nH]c(N)c1N=Nc1ccc2c(c1)OCO2`, the compound was called inactive.

Take `O=C(CSc1ccc2ccccc2c1)N1CCN(c2ccc(O)cc2)CC1`: the result was inactive.

Regarding `Oc1ccc(NC(=S)Nc2ccc(F)cc2)cc1`, the compound was classed as inactive.

For `Oc1ccc(NC(=S)N=Nc2c(O)[nH]c3ccccc23)cc1`, the outcome was inactive.

For `Oc1ccc(N2CCN(Cc3cc4c(cc3Br)OCCO4)CC2)cc1`, the result was inactive.

For the compound `CC1CCN(CC(=O)Nc2ccc(S(=O)(=O)NC3CC3)cc2)CC1`, the compound was classed as inactive.

For `Cc1ccc(NC(=O)NC(=O)CN2CCN(c3ccc(O)cc3)CC2)c(C)c1`, the compound was classed as inactive.

As for `CN(c1ccc(O)cc1)c1nc(-c2cccs2)cs1`, the result was inactive.

As to `COc1ccc(CNC(=O)CN(C)Cc2ccc(C(C)(C)C)cc2)cc1`, the result was inactive.

For the compound `CN1CCN(C=NC2=NN(c3cccc(C(F)(F)F)c3)CC2)CC1`, the compound was called inactive.

As to `CCOC(=O)c1[nH]c(=S)n(Cc2ccccc2)c1C(=O)OCC`, the compound was called inactive.

For the compound `CN(C)c1ccc(NC(=O)COC(=O)c2ccc3c(c2)OCO3)cc1`, the result was inactive.

With `COC(=O)C1CCN(C(=O)COC(=O)/C=C/c2ccc(O)c(OC)c2)CC1`, the result was inactive.

As for `CSc1nc(/C=C2\C=Nc3ccccc32)c(O)n1C`, the compound was called inactive.

`CCOC(=O)C1CCCN(C(=S)Nc2ccc(Nc3ccccc3)cc2)C1` (stereo unspecified): the result was inactive.

Take `COc1ccc(-n2cnc(=S)[nH]c2=S)cc1`: the compound was called inactive.

Take `CN(C)c1ccc(-n2cccc2/C=C/[N+](=O)[O-])cc1`: the result was inactive.

On to `COc1ccc(NC2CCCN(C(=O)c3ccccc3-c3ncc[nH]3)C2)cc1` (stereo unspecified), for which the compound was called inactive.

Consider `CCN1CCN(CCOc2cccc(Cl)c2Cl)CC1`, for which the compound was classed as inactive.

In the case of `COc1ccc(NC(=O)c2cc3ccc(O)cc3o/c2=N\O)cc1`, the compound was classed as inactive.

On to `Cc1sc2ncnc(Nc3ccc(O)cc3)c2c1C`, for which the call was inactive.

Turning to `CCN(CC)S(=O)(=O)c1cccc(C(=O)N/N=C/c2ccc(OC)c(O)c2)c1`, the result was inactive.

As to `Cc1c(O)ccc2c3c(c(=O)oc12)CCCC3`, the outcome was inactive.

On to `Cc1ccc2c(c1)C(C)CC(C)(C)N2C(=O)CN1CCN(C)CC1` (stereo unspecified), for which the compound was classed as inactive.

In the case of `O=c1c(-c2ccccc2Cl)c[nH]n1-c1ccccc1`, the result was inactive.

In the case of `O=c1c(-c2cccc(Cl)c2)c[nH]n1-c1ccccc1`, the outcome was inactive.

As to `Cc1ccc(OC(=O)CCC(=O)Nc2ccc(C)c(C)c2)cc1`, the outcome was inactive.

For `COc1cc(/C=C/C(=O)OCC(=O)NC(=O)NC(C)C)ccc1O`, the outcome was inactive.

As to `COc1ccc(N2CCN(C(=O)CCCn3nnnc3CN3CCOCC3)C(C)C2)cc1` (stereo unspecified), the call was inactive.

With `O=C1/C(=C\c2ccc(O)cc2)SC(=S)N1/N=C/c1ccc(O)cc1`, the compound was called inactive.

Consider `Cc1cc(O)ccc1N=Cc1c(C(F)(F)F)[nH][nH]c1=O`, for which the result was inactive.

With `Nc1ccc2c(c1)OCCOCCOCCOCCOCCO2`, the compound was called inactive.

As for `Oc1ccccc1CNc1ccc2c(c1)OCCO2`, the compound was called inactive.

With `Nc1ccc2nc(CCCCc3nc4ccccc4[nH]3)[nH]c2c1`, the outcome was inactive.

As to `CCOC(=O)c1cc(NCc2cccs2)ccc1N1CCOCC1`, the compound was called inactive.

As for `CN1CCN(/N=C/c2nc(-c3ccccc3)n3ccccc23)CC1`, the result was inactive.

Consider `CN(C)c1ccc(Nc2ccc([N+](=O)[O-])cn2)cc1`, for which the result was inactive.

As for `c1cc(CNc2ccc3c(c2)OCCO3)ccn1`, the compound was classed as inactive.

In the case of `CN1CCCN(Cc2ccccc2C(F)(F)F)CC1`, the outcome was inactive.

In the case of `Cc1ccc(CN2CCN(Cc3ccco3)CC2)cc1`, the compound was classed as inactive.

`Cc1ccc(NC(=O)CN(C)C2CCCCC2)cc1Cl`: the compound was classed as inactive.

In the case of `CN1C(=O)NC(c2ccc(O)cc2)C2=C1CN(c1ccc(O)cc1)C2=O` (stereo unspecified), the call was inactive.

In the case of `COc1ccc(/C=N/NC(=O)c2cccc(S(=O)(=O)N3CCCC3)c2)cc1O`, the outcome was inactive.

As to `CN(C)c1cc(NC(=O)CN2CCCC2)c2ccccc2n1`, the call was inactive.

For `CCOc1ccc(CNC2CCCc3ccccc32)cc1` (stereo unspecified), the result was inactive.

Regarding `Nc1ccn([C@@H]2O[C@H](CNCC3=CCOc4ccc(O)cc43)[C@@H](O)[C@H]2O)c(=O)n1`, the compound was classed as inactive.

Consider `O=C(c1cc(C2CC2)nn1-c1ccccc1)N1CCN(c2ccc(O)cc2)CC1`, for which the compound was called inactive.

`O=C(c1ccccc1)c1ccc(C(=O)N2CCN(c3ccc(O)cc3)CC2)cc1`: the compound was classed as inactive.

With `O=C(CN1CCCCCC1)Nc1nc2ccccc2s1`, the compound was called inactive.

For `Cc1ccc(NC(=O)CN2CCC(Cc3ccccc3)CC2)cc1S(=O)(=O)N(C)C`, the compound was called inactive.

For `Cn1c(N2CCOCC2)c(/C=N/O)c2ccccc21`, the outcome was inactive.

Turning to `CN(C)/N=C/c1ccc(N2CCOCC2)cc1`, the compound was classed as inactive.

Take `COc1ccc(NC(=S)NNS(=O)(=O)c2ccc3ccccc3c2)c(OC)c1`: the outcome was inactive.

Take `O=C(NC(=S)N1CCN(c2ccc(O)cc2)CC1)c1ccco1`: the compound was classed as inactive.

Turning to `COc1cccc(N2CC(C(=O)Oc3ccc4ccccc4c3)CC2=O)c1` (stereo unspecified), the compound was called inactive.

Consider `COc1ccc(Cn2nnnc2C(c2cccnc2)N2CCN(c3ccc(O)cc3)CC2)cc1` (stereo unspecified), for which the compound was classed as inactive.

As for `CC1(C)CC(=O)C(C=Nc2ccc(O)cc2)=C(O)C1`, the compound was classed as inactive.

For the compound `CC1(C)CC(=O)C=C(Nc2ccc(O)cc2)C1`, the compound was classed as inactive.

On to `Cc1ccc(/C=N/Nc2ccc(Cl)c(C(=O)O)c2)s1`, for which the call was inactive.

With `CCN(CC(=O)Nc1ccc(S(=O)(=O)N2CCCC2)cc1)CC(=O)Nc1cccc(OC)c1`, the result was inactive.

Regarding `O=[N+]([O-])c1ccc(Oc2cccc3cccnc23)c([N+](=O)[O-])c1`, the result was inactive.

Regarding `Nc1cc(SCc2ccc([N+](=O)[O-])cc2)ncn1`, the result was inactive.

With `Cc1ccc(S(=O)(=O)Oc2ccc(/C=C3/C(=N)N4C(=NC3=O)SN=C4S(C)(=O)=O)cc2)cc1`, the compound was classed as inactive.

On to `COc1cc2nc(=S)n(CCCN3CCOCC3)c(N)c2cc1OC`, for which the compound was called inactive.

As for `CC(Oc1ccc(Cl)cc1Cl)C(=O)Nc1ccc(O)cc1` (stereo unspecified), the call was inactive.

Consider `COc1cccc(CNc2ccc3c(c2)ncn3C)c1OC`, for which the compound was classed as inactive.

In the case of `Oc1ccc(NCc2ccccc2OCc2ccccc2F)cc1`, the compound was called inactive.

Turning to `COc1cccc(CNc2ccc(N3CCCCC3)cc2)c1OC`, the outcome was inactive.

As to `O=C(c1c(Cl)cccc1Cl)N1CCN(c2cccc3[nH]ccc23)CC1`, the result was inactive.

`COc1ccc(N2CCC(CNC(=S)Nc3cccc(C)c3)C2)cc1` (stereo unspecified): the outcome was inactive.

As for `Cc1nc2ccccc2n2c(O)c(CC(=O)O)cc12`, the outcome was inactive.

Take `Clc1cc(Cl)c(OCCCCn2cncn2)c(Cl)c1`: the compound was called inactive.

For the compound `COc1cc(/C=N\N=C2/SC(CC(=O)O)C(=O)N2c2ccc(O)cc2)ccc1O` (stereo unspecified), the compound was called inactive.

For the compound `CCN(CC)S(=O)(=O)c1ccc(C)c(NC(=O)CN2CCN(Cc3ccccc3)CC2)c1`, the outcome was inactive.

Take `CCN(CC)c1ccc(S(=O)(=O)N2CCOCC2)cc1NC(=O)COC(=O)/C=C/c1ccc(O)c(OC)c1`: the compound was called inactive.

Consider `CCn1cnc2cc(NCc3ccc(OC)cc3)ccc21`, for which the call was inactive.

`COc1ccc2c(c1)-c1nc(/N=C/c3ccccc3O)sc1CC2`: the compound was called inactive.

Consider `Cn1cccc1/C=N/N1CCN(c2ccccc2)CC1`, for which the result was inactive.

`Cc1cc(C)n(CCC(=O)N/N=C/c2ccc(O)cc2)n1`: the compound was called inactive.

As for `COc1cc(/C=N/NC(=O)c2nc(C)cc(C)n2)ccc1O`, the compound was classed as inactive.

For `COc1cc(/C=N/Nc2cccc3cccnc23)cc(OC)c1O`, the outcome was inactive.

For `Cc1cc(=O)[nH]c(N/N=C/c2ccc(O)c(O)c2)n1`, the outcome was inactive.

As to `COc1cc(/C=C/C(=O)OCC(=O)N2CCCc3ccccc32)ccc1O`, the compound was called inactive.

Take `COc1cc(/C=C/C(=O)OCC(=O)NC(=O)NC(C)(C)C)ccc1O`: the result was inactive.

For the compound `COc1cc(/C=C/C(=O)OCC(=O)NC2CCS(=O)(=O)C2)ccc1O` (stereo unspecified), the compound was classed as inactive.

Take `COc1ccc(N2CCN(C(c3cccs3)C(C)NC(=O)c3ccco3)CC2)cc1` (stereo unspecified): the result was inactive.

For the compound `O=C1NN(c2ccccc2)C(=O)C1=Cc1ccccc1O`, the call was inactive.

Consider `O=C1NN(c2ccc(Br)cc2)C(=O)/C1=C\c1ccc(O)cc1O`, for which the outcome was inactive.

Turning to `C(=N\N1CCOCC1)/c1nc(-c2ccccc2)n2ccccc12`, the result was inactive.

With `COc1cc(OC)cc(C(=O)N2CCN(Cc3ccccc3Br)CC2)c1`, the compound was classed as inactive.

With `COc1cc(/C=N/NC(=O)CCN2CCCCC2)ccc1O`, the call was inactive.

With `COc1ccc2nc(C)cc(SCC(=O)N/N=C/c3ccc(O)c(O)c3)c2c1`, the compound was called inactive.

Consider `COc1cc(/C=N/Nc2ccccn2)cc(OC)c1O`, for which the compound was classed as inactive.

As to `COc1ccc2c(/C=N/Nc3ccc(C(=O)O)cc3)c[nH]c2c1`, the outcome was inactive.

As to `COc1ccc2c(c1)-c1nc(/N=C/c3cccc(OC)c3O)sc1CC2`, the call was inactive.

As for `CN1CCCCCC1=Nc1ccccc1C#N`, the result was inactive.

For `CCn1c(C)nc2cc(C(=O)N/N=C/c3cccc(O)c3O)ccc21`, the compound was classed as inactive.

As to `O=c1/c(=C/c2ccc(O)cc2)sc2n1CCCN=2`, the compound was classed as inactive.

Regarding `Cc1c(N=Nc2ccc(O)cc2)c(=O)n(-c2ccccc2)n1C`, the compound was classed as inactive.

On to `NC(=S)NNc1ccnc2cc(Cl)ccc12`, for which the result was inactive.

As for `Oc1ccc(Nc2ccnc3cc(Cl)ccc23)cc1`, the compound was classed as inactive.

On to `Cc1ccc(NCc2ccco2)cc1C`, for which the outcome was inactive.

For `COc1cc(/C=N/NC(=O)CCC(=O)Nc2ccc(F)cc2)ccc1O`, the outcome was inactive.

With `CN(C)c1ccc(N/C=C/C(=O)C(C)(C)C)cc1`, the outcome was inactive.
